{
  "source": "PubChem BioAssay (NCATS)",
  "note": "Inconclusive results are not listed. Active and inactive are the calls of the source. Calls follow the shape of the dose curve; as a rule, active = well fitted inhibition curve with a large enough effect; inconclusive = small, poorly fitted or top-dose-only effect; inactive = no such curve, though single readings can be large or run the other way. Potency is read from the fitted curve at half-maximal effect.",
  "data": [
    {"experiment": "BET inhibitor-based combinations targeting novel dependencies in MECOM-rearranged (r) AML: MV-4-11 cell line (AID 2202233); also: nearly all actives have a fitted effect of over 45% in size", "conditions": "MV-4-11 AML viability, CellTiter-Glo luminescence, 48 h; series mostly up to 46 µM", "outline": "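Activity is given as area under the curve and as Z-AUC, mean-centred within each cell line. It comes from 11-point dose curves normalized to DMSO and empty wells. CellTiter-Glo luminescence was read after 48 hr drug exposure of 500 cells/well.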", "values": [
      {"compound": "CC(C)NCCCn1c(Sc2cc(Cl)cc(Cl)c2)nc2c(N)ncnc21", "Potency": "14.8 µM (active)"},
      {"compound": "Cc1[nH]c(/C=C2\\C(=O)Nc3ccccc32)c(C)c1CCC(=O)O", "Potency": "13.2 µM (active)"},
      {"compound": "NS(=O)(=O)Oc1ccc2c3c(c(=O)oc2c1)CCCCC3", "Potency": "inactive"},
      {"compound": "CN(Cc1cnc2nc(N)nc(N)c2n1)c1ccc(C(=O)N[C@@H](CCC(=O)O)C(=O)O)cc1", "Potency": "0.105 µM (active)"},
      {"compound": "Nc1nccn2c(C3CCC(C(=O)O)CC3)nc(-c3cc4cccc(Cl)c4[nH]3)c12", "note": "(stereo not given)", "Potency": "2.35 µM (active)"},
      {"compound": "C=CCNC1=C2CC(C)CC(OC)C(O)C(C)/C=C(\\C)C(OC(N)=O)C(OC)/C=C/C=C(\\C)C(=O)NC(=CC1=O)C2=O", "note": "(stereo not given)", "Potency": "0.166 µM (active)"},
      {"compound": "N=C1CCCN1Cc1[nH]c(=O)[nH]c(=O)c1Cl", "Potency": "inactive"},
      {"compound": "N#C/C(=C\\c1ccc(O)c(O)c1)C(=O)NCc1ccccc1", "Potency": "14.8 µM (active)"},
      {"compound": "Cc1cc(C(=O)NOCCO)c(Nc2ccc(I)cc2F)n(C)c1=O", "Potency": "0.0295 µM (active)"},
      {"compound": "Cn1nccc1Nc1nccc(-c2cc3c(s2)C(C)(C)N(CCN2CCOCC2)C3=O)n1", "Potency": "4.17 µM (active)"},
      {"compound": "COc1ccc(-c2cc(C(O)C3CCCCN3)c3ccccc3n2)cc1", "note": "(stereo not given)", "Potency": "2.95 µM (active)"},
      {"compound": "COc1nc(N)nc2c1ncn2C1OC(CO)C(O)C1O", "note": "(stereo not given)", "Potency": "inactive"},
      {"compound": "C[C@H]1COCCN1c1cc(C2(S(=O)(=O)C3CC3)CC2)nc(-c2ccc(NC(=S)NCCO)cc2)n1", "Potency": "0.0934 µM (active)"},
      {"compound": "CN(C)CCCN=c1c2ccccc2n(C)c2[nH]c(=O)n(C)c(=O)c12", "Potency": "9.34 µM (active)"},
      {"compound": "CC1(C)C(N(O)C(=O)Nc2ccc(Cl)cc2)N(c2ccc(Cl)cc2)C(=O)N1CC(=O)N/N=C/C=C/c1ccc([N+](=O)[O-])o1", "note": "(stereo not given)", "Potency": "4.68 µM (active)"}
    ]}
  ]
}
